“And” between values parts separate entries of the source, which are not always exact repeats. Identical values can stand only once. This is part of a sample that, as a whole, favours compounds with a hit. Of some 79,000 tested, about 15% had one in any assay. A number with no mark means an inactive call. The source made the active and inactive calls. No stated cut-off is given here; in the data, active means growth inhibition above about 70%; inactive means the rest.

One test is described as follows: NCI Yeast Anticancer Drug Screen. Data for the bub3 strain (AID 167). To be noted: S. cerevisiae bub3 mutant strain, at 3.7 µM, active compounds read high. An outline of the steps: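 Screening used yeast with an engineered genetic alteration affecting cell cycle control. Compound-exposed cultures were compared with vehicle cultures, and reduced growth was taken as inhibition.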
As for `O=[N+]([O-])c1cc[n+]([O-])cc1`, the growth inhibition is -8%.

As to `CC1(C)CC(=O)C(/C=N/c2nc(-c3ccccc3)cs2)=C(O)C1`, the growth inhibition was -3%.

With `Nc1nc(N)c2nc(CNc3ccc(C(=O)NC(CCC(=O)O)C(=O)O)cc3F)cnc2n1` (stereo unspecified), the growth inhibition was 6%.

Take `COC(=O)CC1(O)C(/C=C/c2ccccc2)C(C(=O)OC)C(=O)C(C(=O)OC)C1C(=O)OC` (stereo unspecified): the growth inhibition was -5%.

Turning to `CC(C)(C)c1ccc(NS(=O)(=O)c2ccc(N)cc2)cc1`, the growth inhibition was 5%.

Turning to `CCN(CC)CCNc1ccc([N+](=O)[O-])c2nc3ccccc3c(N)c12`, the growth inhibition is -40%.

For `CCCCN(CCCC)C(=O)/C=C/c1ccccc1`, the growth inhibition was 10%.

`O=c1[nH]c(-c2ccccc2)nc2c1sc1nc3ccccc3n12`: the growth inhibition is -45%.

Regarding `O=[N+]([O-])c1ccc2c(c1)/C(=N/N=C1c3ccccc3Cc3ccccc31)c1cc([N+](=O)[O-])cc([N+](=O)[O-])c1-2`, the growth inhibition was 57%.

With `CC(C)C(C)/C=C\C(C)C1CCC2C3=CC=C4CC(O)CCC4(C)C3CCC21C` (stereo unspecified), the growth inhibition was 3%.

As for `O=C1Nc2ccc(Br)cc2C1=Nc1ccc2c(c1)OCO2`, the growth inhibition is -22%.

As for `CCCCOCn1c(=O)[nH]c(=O)c2cc(Br)ccc21`, the growth inhibition is -36%.

With `Cc1ccc(S/C(=C\C(=O)O)c2ccccc2)cc1`, the growth inhibition is -4%.

Turning to `O=[N+]([O-])/C=C/c1cc(Cl)c(/C=C/[N+](=O)[O-])cc1Cl`, the growth inhibition is 37%.

On to `Cc1cc(S(=O)(=O)Nc2nnc3cnc4ccccc4n23)c(S)cc1Cl`, for which the growth inhibition is 1%.

Take `O=C(/C=C/c1cc(Cl)cc(Cl)c1O)c1cccc(O)c1`: the growth inhibition was -11%.

In the case of `NC1CCCCC1N.Nc1c(N=Nc2ccc(-c3ccc(N=Nc4cc(S(=O)(=O)[O-])c5ccccc5c4N)cc3)cc2)cc(S(=O)(=O)[O-])c2ccccc12.[OH3+].[OH3+].[Pt+4]`, the growth inhibition was -1%.

With `COC(=O)CCC(NC(=S)N/N=C(\C)c1ccccn1)C(=O)OC` (stereo unspecified), the growth inhibition was 28%.

Take `NC(=O)C(=O)NNc1ccccc1`: the growth inhibition is 6%.

`COc1cc(C2SCC(=O)N2c2ccc(-c3ccc(-n4c(-c5ccccc5)nc5ccccc5c4=O)cc3)cc2)ccc1O` (stereo unspecified): the growth inhibition is 9%.

`COc1ccc(/C=C/c2sc3ccccc3[n+]2CCCCI)cc1OC`: the growth inhibition is -8%.

Consider `Cc1c(C(C)C)cc(OCCO)cc1C(C)C`, for which the growth inhibition is -8%.

As for `Cc1cc(NCCCCCCCCNc2cc(C)nc3cc(N)ccc23)c2ccc(N)cc2n1`, the growth inhibition was -45%.

For the molecule `C=C(Cl)COC(=O)Nc1cccc(Cl)c1`, the growth inhibition is -17%.

As for `CC(=O)OC1CC2C(C)(C)C(=O)C=C[C@]2(C)C2CCC3(C)C(=CCC3[C@H](CO)C[C@H](O)C(=O)C(C)(C)O)[C@]12C` (stereo partly specified), the growth inhibition is -35%.

With `COc1ccc(/C=C/C(=O)c2ccccc2)cc1OC`, the growth inhibition was 14%.

For `COc1c(O)c(C=O)c(Br)c(C=O)c1O`, the growth inhibition was -1%.

For `O=[N+]([O-])c1cc(Cl)cnc1Br`, the growth inhibition is -10%.

In the case of `Cc1ccc2c(c1)C1(SC(C)C(=O)N1c1ccc(Cl)cc1)C(=O)N2` (stereo unspecified), the growth inhibition is 10%.

Turning to `COc1cc(CSc2ccc(O)cc2)cc(O)c1O`, the growth inhibition was 10%.

Take `Cc1ccc2c3ccc4c(c3n(C)c2c1)C(=O)C=CC4=O`: the growth inhibition is -1%.

As to `O=C(Nc1ccc(Cl)cc1)Nc1nnc2nc(C(C(=O)c3cccc([N+](=O)[O-])c3Cl)c3nc4nnc(NC(=O)Nc5ccc(Cl)cc5)n4[nH]c3=O)c(=O)[nH]n12`, the growth inhibition was -5%.

For the molecule `O=C(O)C1CC(c2ccccc2)=NN1c1ccccc1` (stereo unspecified), the growth inhibition is -22%.

`CCCCc1ccc(-n2c(C)c(COC(=O)NC)c(COC(=O)NC)c2C)cc1`: the growth inhibition is -39%.

Regarding `CCC(=O)c1cc(C(=O)C(=S)SC)cc(C(=O)C(=S)SC)c1`, the growth inhibition is 44%.

On to `CCn1c(O)c(C=Nc2ccccc2)s/c1=N/Nc1nc(-c2ccccc2)cs1`, for which the growth inhibition is -3%.

As for `Cc1ccccc1N=C(NO)c1ccccc1`, the growth inhibition was -1%.

Consider `Cc1nc2ccccc2nc1NNc1ccccc1`, for which the growth inhibition was 9%.

Staying with this test, now noted: S. cerevisiae bub3 mutant strain, at 5.0 µM (retest, dose inferred, filed as 0.5), active compounds read high.
For `O=[N+]([O-])c1cc[n+]([O-])cc1`, the growth inhibition was -68% and 5%.

Consider `CC1(C)CC(=O)C(/C=N/c2nc(-c3ccccc3)cs2)=C(O)C1`, for which the growth inhibition was -19%.

Take `Nc1nc(N)c2nc(CNc3ccc(C(=O)NC(CCC(=O)O)C(=O)O)cc3F)cnc2n1` (stereo unspecified): the growth inhibition was 2%.

Turning to `COC(=O)CC1(O)C(/C=C/c2ccccc2)C(C(=O)OC)C(=O)C(C(=O)OC)C1C(=O)OC` (stereo unspecified), the growth inhibition is -2%.

In the case of `CC(C)(C)c1ccc(NS(=O)(=O)c2ccc(N)cc2)cc1`, the growth inhibition was 28%.

Regarding `CCN(CC)CCNc1ccc([N+](=O)[O-])c2nc3ccccc3c(N)c12`, the growth inhibition is -9%.

For `CCCCN(CCCC)C(=O)/C=C/c1ccccc1`, the growth inhibition was 18%.

Regarding `O=c1[nH]c(-c2ccccc2)nc2c1sc1nc3ccccc3n12`, the growth inhibition was 6%.

`O=[N+]([O-])c1ccc2c(c1)/C(=N/N=C1c3ccccc3Cc3ccccc31)c1cc([N+](=O)[O-])cc([N+](=O)[O-])c1-2`: the growth inhibition was 63%.

As to `CC(C)C(C)/C=C\C(C)C1CCC2C3=CC=C4CC(O)CCC4(C)C3CCC21C` (stereo unspecified), the growth inhibition is 99% (active).

As for `O=C1Nc2ccc(Br)cc2C1=Nc1ccc2c(c1)OCO2`, the growth inhibition was 30%.

`CCCCOCn1c(=O)[nH]c(=O)c2cc(Br)ccc21`: the growth inhibition was 23%.

For the molecule `Cc1ccc(S/C(=C\C(=O)O)c2ccccc2)cc1`, the growth inhibition is -2%.

Consider `O=[N+]([O-])/C=C/c1cc(Cl)c(/C=C/[N+](=O)[O-])cc1Cl`, for which the growth inhibition is 43%.

In the case of `Cc1cc(S(=O)(=O)Nc2nnc3cnc4ccccc4n23)c(S)cc1Cl`, the growth inhibition was 11%.

Take `O=C(/C=C/c1cc(Cl)cc(Cl)c1O)c1cccc(O)c1`: the growth inhibition is 38%.

Regarding `NC1CCCCC1N.Nc1c(N=Nc2ccc(-c3ccc(N=Nc4cc(S(=O)(=O)[O-])c5ccccc5c4N)cc3)cc2)cc(S(=O)(=O)[O-])c2ccccc12.[OH3+].[OH3+].[Pt+4]`, the growth inhibition is 91% (active).

Take `COC(=O)CCC(NC(=S)N/N=C(\C)c1ccccn1)C(=O)OC` (stereo unspecified): the growth inhibition is 22%.

With `NC(=O)C(=O)NNc1ccccc1`, the growth inhibition is 27%.

As to `COc1cc(C2SCC(=O)N2c2ccc(-c3ccc(-n4c(-c5ccccc5)nc5ccccc5c4=O)cc3)cc2)ccc1O` (stereo unspecified), the growth inhibition is -14%.

Regarding `COc1ccc(/C=C/c2sc3ccccc3[n+]2CCCCI)cc1OC`, the growth inhibition was 0%.

Take `Cc1c(C(C)C)cc(OCCO)cc1C(C)C`: the growth inhibition is -16%.

On to `Cc1cc(NCCCCCCCCNc2cc(C)nc3cc(N)ccc23)c2ccc(N)cc2n1`, for which the growth inhibition was 39%.

For `C=C(Cl)COC(=O)Nc1cccc(Cl)c1`, the growth inhibition was -25%.

Turning to `CC(=O)OC1CC2C(C)(C)C(=O)C=C[C@]2(C)C2CCC3(C)C(=CCC3[C@H](CO)C[C@H](O)C(=O)C(C)(C)O)[C@]12C` (stereo partly specified), the growth inhibition was 13%.

As for `COc1ccc(/C=C/C(=O)c2ccccc2)cc1OC`, the growth inhibition was 16%.

Regarding `COc1c(O)c(C=O)c(Br)c(C=O)c1O`, the growth inhibition is -1%.

As for `O=[N+]([O-])c1cc(Cl)cnc1Br`, the growth inhibition is -74%.

With `Cc1ccc2c(c1)C1(SC(C)C(=O)N1c1ccc(Cl)cc1)C(=O)N2` (stereo unspecified), the growth inhibition is 19%.

For the molecule `COc1cc(CSc2ccc(O)cc2)cc(O)c1O`, the growth inhibition is -7%.

For `Cc1ccc2c3ccc4c(c3n(C)c2c1)C(=O)C=CC4=O`, the growth inhibition was 43%.

As to `O=C(Nc1ccc(Cl)cc1)Nc1nnc2nc(C(C(=O)c3cccc([N+](=O)[O-])c3Cl)c3nc4nnc(NC(=O)Nc5ccc(Cl)cc5)n4[nH]c3=O)c(=O)[nH]n12`, the growth inhibition is -22%.

Turning to `O=C(O)C1CC(c2ccccc2)=NN1c1ccccc1` (stereo unspecified), the growth inhibition was -7%.

Take `CCCCc1ccc(-n2c(C)c(COC(=O)NC)c(COC(=O)NC)c2C)cc1`: the growth inhibition was 11%.

On to `CCC(=O)c1cc(C(=O)C(=S)SC)cc(C(=O)C(=S)SC)c1`, for which the growth inhibition was 35%.

Consider `CCn1c(O)c(C=Nc2ccccc2)s/c1=N/Nc1nc(-c2ccccc2)cs1`, for which the growth inhibition was -14%.

Regarding `Cc1ccccc1N=C(NO)c1ccccc1`, the growth inhibition is -67%.

Regarding `Cc1nc2ccccc2nc1NNc1ccccc1`, the growth inhibition is 38%.

For the origin of these results see PubChem BioAssay (NCI).
